Data on 21 compounds can be found in PubChem BioAssay (NCI).

Compounds without any hit were thinned out: in the full panel of roughly 79,000, 15% have a hit. A number with no mark means an inactive call. Activity calls are given as the source filed them. Cut-off read from the data, not from the text of the source: active = growth inhibition above about 70%; inactive = the rest.

The nature of test [1]: NCI Yeast Anticancer Drug Screen. Data for the rad50 strain (AID 155).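 Note: 0% = growth of vehicle-only cultures of the same strain.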 To be noted: S. cerevisiae rad50 strain growth inhibition; at 50.0 µM; active compounds read high. A digest of the protocol:
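Vehicle-treated cultures provide the reference for the growth inhibition reported for compound-exposed, repair-deficient yeast.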

Test [2] can be described thus: NCI Yeast Anticancer Drug Screen. Data for the mec2-1 strain (AID 157). The following applies: S. cerevisiae mec2-1 strain, at 50.0 µM, active compounds read high. A digest of the protocol: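 Vehicle-treated cultures served as reference for growth inhibition of compound-exposed mec2-1 yeast.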
Test [3] can be described thus: NCI Yeast Anticancer Drug Screen. Data for the sgs1 mgt1 strain (AID 161).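 Note: 0% = growth of cultures given vehicle only.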 To be noted: S. cerevisiae sgs1 mgt1 strain, at 50.0 µM, active compounds read high. The procedure, abridged:
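Genetically altered yeast, compound exposure, growth inhibition relative to vehicle.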

The nature of test [4]: NCI Yeast Anticancer Drug Screen. Data for the cln2 rad14 strain (AID 165).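 Note: 0% = growth equal to vehicle treated cultures.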 The following applies: S. cerevisiae cln2 rad14 strain, at 50.0 µM, active compounds read high. A digest of the protocol: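 Each compound was tested on cln2 rad14 yeast. Inhibition of growth was calculated against vehicle-exposed controls.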
Test [5] can be described thus: NCI Yeast Anticancer Drug Screen. Data for the bub3 strain (AID 167). To be noted: S. cerevisiae bub3 mutant strain, at 50.0 µM, active compounds read high. The procedure, abridged:
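Mutant yeast screening strain plus compound; vehicle-treated cultures serve as the 0% inhibition reference.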

A short description of test [6]: NCI Yeast Anticancer Drug Screen. Data for the mlh1 rad18 strain (AID 175). The following applies: S. cerevisiae mlh1 rad18 strain growth inhibition; at 50.0 µM; active compounds read high. The procedure, abridged: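 Vehicle-treated cultures served as the reference for growth inhibition in a yeast strain carrying DNA damage repair alterations exposed to each compound.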

Turning to `N#CC(C#N)=CN1CCNC1=S`, the growth inhibition was 14.3% in test [1]; -1.2% in test [2]; 20.4% in test [3]; 16.6% in test [4]; 17.6% in test [5]; 17.6% in test [6].
In the case of `CC(C)N(CSc1ccc([N+](=O)[O-])cc1)CSc1ccc([N+](=O)[O-])cc1`, the growth inhibition in test [1] is 12.3%; in test [2], 5.75%; in test [3], 4.1%; in test [4], -4.1%; in test [5] it was -4.7%; in test [6], -1%.
In the case of `CC(C)(C)c1cc(C[N+](C)(C)[O-])c(O)c(-c2ccccc2)c1`, the growth inhibition in test [1] is -0.65%; in test [2], -26.2%; in test [3], 2.05%; in test [4], -19.2%; in test [5], 6.35%; in test [6] it was -13.6%.
Consider `COc1cc(/C=C/C(=O)OC2C(O)C3CC(OC(=O)c4cc(OC)c(OC)c(OC)c4)CC2N3C)cc(OC)c1OC` (stereo unspecified), for which the growth inhibition was 0.55% in test [1]; -21.6% in test [2]; 7.6% in test [3]; 6.15% in test [4]; -7.95% in test [5]; -4.95% in test [6].
On to `OC1c2ccccc2-c2ccc(NCc3ccc4c(c3)OCO4)cc21` (stereo unspecified), for which the growth inhibition in test [1] is 48.8%; in test [2] it was -11.2%; in test [3], 17.4%; in test [4], -5.2%; in test [5] it was -4.1%; in test [6] it was 19.4%.
For the compound `Clc1nc(N2CCOCC2)nc(N2CCOCC2)n1`, the growth inhibition in test [1] was -9.5%; in test [2] it was -21.1%; in test [3], -3.2%; in test [4] it was -32.1%; in test [5], 7.7%; in test [6], -5.65%.
For the compound `CCOC(=O)C1CC(O)c2ccc(Cl)cc2N1` (stereo unspecified), the growth inhibition in test [1] is 5.45%; in test [2], 10.2%; in test [3], 20.6%; in test [4], 16.1%; in test [5] it was 9.6%; in test [6], 6.15%.
`COc1ccc([N+](=O)[O-])cc1NC(=O)Nc1ccc(F)c([N+](=O)[O-])c1`: the growth inhibition in test [1] was 8.6%; in test [2], 3.4%; in test [3], -6.3%; in test [4], 0.2%; in test [5], -3.8%; in test [6], 6.3%.
`CCCCN=C=C(c1ccccc1)c1ccccc1`: the growth inhibition in test [1] was 22%; in test [2], 12.5%; in test [3] it was -0.85%; in test [4] it was -35.8%; in test [5], -7.75%; in test [6], -15.1%.
As for `Cn1c(N)c2c(=O)n(C)c3c(c2c(C#N)c1=O)CCSc1ccccc1-3`, the growth inhibition in test [1] was -4.4%; in test [2], -6.35%; in test [3], 0.25%; in test [4], -36.5%; in test [5] it was -5.2%; in test [6] it was -1.9%.
Consider `CCN(CC)CCSCCSCCN(CC)CC`, for which the growth inhibition in test [1] is -24.7%; in test [2], -1.55%; in test [3], -3.05%; in test [4], -39%; in test [5] it was 8.65%; in test [6], -10.3%.
For the compound `CC12CCC(=O)C=C1CCC1C2C(=O)CC2(C)C1CCC2(O)C(=O)Cn1cc(F)c(=O)[nH]c1=O` (stereo unspecified), the growth inhibition in test [1] was 12.1%; in test [2], 9.5%; in test [3] it was 32.8%; in test [4] it was 11.9%; in test [5], -1.25%; in test [6] it was 6.5%.
In the case of `C/C(=N\Sc1cccc([N+](=O)[O-])c1)c1ccccc1O`, the growth inhibition in test [1] was 91.2% (active); in test [2], 96.5% (active); in test [3], 96.2% (active); in test [4], 90.8% (active); in test [5], 94% (active); in test [6] it was 96% (active).
For the compound `O=c1[nH]c(=O)c2[nH]c(=O)[nH]c2[nH]1`, the growth inhibition in test [1] is 8.35%; in test [2], -7.15%; in test [3], -13.5%; in test [4] it was 27.9%; in test [5], 7.25%; in test [6], -17.9%.
`C=C[Si](Cl)(Cl)c1ccccc1`: the growth inhibition in test [1] was 15.9%; in test [2], -2.45%; in test [3], 1.65%; in test [4], -0.15%; in test [5] it was 6.5%; in test [6], 11.2%.
With `Clc1ccc(-c2nnc(-c3ccncc3)o2)c(Cl)c1`, the growth inhibition was 18.1% in test [1]; -4.5% in test [2]; 17.9% in test [3]; -1.6% in test [4]; 27.2% in test [5]; 15.6% in test [6].
`CCC1(C#N)OC1C` (stereo unspecified): the growth inhibition in test [1] is 26.9%; in test [2] it was -24.1%; in test [3], 23.1%; in test [4] it was 10.8%; in test [5], 5.15%; in test [6], 27.4%.
On to `ClC1CCC(c2ccccc2)CC1` (stereo unspecified), for which the growth inhibition in test [1] was 9.2%; in test [2] it was -3.45%; in test [3] it was 1.5%; in test [4], 3.75%; in test [5], -11.2%; in test [6], -2.6%.
Consider `N#CCCCCCCC(N)=O`, for which the growth inhibition in test [1] was 4.4%; in test [2], -0.9%; in test [3] it was 6.4%; in test [4] it was -1.25%; in test [5], -5.6%; in test [6], -16.2%.
For `C/C=C/C(=O)OC1CCCC1`, the growth inhibition in test [1] is 30.9%; in test [2] it was 11.7%; in test [3], 23.6%; in test [4], 18.9%; in test [5] it was 10%; in test [6], 23.9%.
For the compound `O=C(N=C1C(=O)C2(CCCCC2)C2(N=C(c3ccccc3)OC2=O)C12CCCCC2)c1ccccc1` (stereo unspecified), the growth inhibition was 11.8% in test [1]; 8.75% in test [2]; 9.35% in test [3]; -5.05% in test [4]; -2.35% in test [5]; 14.5% in test [6].
